This is an account of results in ChEMBL document CHEMBL4513216, “Probing the Open Global Health Chemical Diversity Library for Multistage-Active Starting Points for Next-Generation Antimalarials” (ACS Infect Dis, 2020).

Hit rate of the full screen: of about 69,000 compounds, about 8,600 (12%) showed an effect of 50% or more. The sample holds strong results, similar compounds and a random draw of the others, so the mix is not that of the screen.

This assay concerns Plasmodium berghei. Nature of the assay: Screen against P. berghei liver stage (PbLuc), transformed with Luciferase, at 10uM. Type of assay: functional, HepG2. The following applies: tested at 10 uM.
Take `CCN(CC)c1ncc(S(=O)(=O)c2cccc(C)c2)c(N)n1`: the INHIBITION is reported as 17.7%.

With `Cc1ccc(N2CCCC(NCc3cc(C)on3)C2)nn1` (stereo unspecified), the INHIBITION stood at 27.4%. Take `O=c1[nH]c(-c2ccccc2)nc2c1CCN(S(=O)(=O)N1CCCC1)C2`: the INHIBITION is 9%.

As to `CN(C)[C@@H]1CN(C(=O)c2cc3cccc(F)c3[nH]2)C[C@H]1O`, the INHIBITION came out at -0.275%. On to `CSc1[nH]nc(NC(=O)c2ccncc2)c1C#N`, for which the INHIBITION was 48.8%.

On to `CCc1nc(NS(=O)(=O)c2cc(C)ccc2F)no1`, for which the INHIBITION is listed as -7.9%. For `CCCNC(=O)c1c(-n2cnnn2)sc2c1CCC2`, the INHIBITION was determined as 26.1%. Consider `O=C(CO)N1CC2(CCN(c3ccccc3)C2)C1`, for which the INHIBITION was determined as -34.6%. Regarding `COc1ccc2cc(C(=O)NCCNc3ccc(C)nn3)[nH]c2c1`, the INHIBITION was -17.7%. Regarding `Cc1sc2ncnc(N3CCCC3Cn3cccn3)c2c1C` (stereo unspecified), the INHIBITION is recorded as -53%. Regarding `COC(=O)CCCNC(=O)N1CCc2c([nH]c3ccc(Cl)cc23)C1`, the INHIBITION came out at -50%. As to `COc1ccc(C(C)NC(=O)c2nn(C)c(C)c2Br)cc1` (stereo unspecified), the INHIBITION worked out at 30.2%.

`Fc1ccc(CN2CCO[C@H]3[C@H](OCCN4CCCC4)CC[C@@H]32)cc1`: the INHIBITION is 15.1%. To `Cc1nc(CN2CCN(C(=O)NC(C)c3cccnc3)CC2)cs1` (stereo unspecified) belongs 41.5%. For the compound `CNC(=O)C1CCN(c2ncnc3c2CCN(C(=O)C2CC2)C3)C1` (stereo unspecified), the INHIBITION is recorded as 57.8%.

On to `COc1ccc(-c2nc(CN(C)Cc3nncn3C)c(C)o2)c(C)c1C`, for which the INHIBITION is recorded as -29.1%. To `COc1nc(C)ccc1CNC(=O)NC(c1ncc(C)s1)C1CC1` (stereo unspecified) belongs -21.1%; to `CN(C)CCNC(=O)c1ccc2c(-c3nccs3)noc2c1`, -33%; to `CCCc1cc(NC2CCc3nc(CC)nn3C2)n2ncnc2n1` (stereo unspecified), 16.6%. With `CCc1nc(CNc2cc(C)nc(-c3cccnc3)n2)cs1`, the INHIBITION amounted to 54.9%. Under `COc1ccccc1C(=O)N1CCN(C(=O)CCCc2cn[nH]c2)CC1` stands 32%; under `Cc1nc(-c2cccc(C(=O)O)c2)cc(C2CCN(C(C)C)C2)n1` (stereo unspecified), 0.0932%; under `O=C(CCC1CCN(Cc2ncc[nH]2)CC1)Nc1ccccc1Cl`, 38.5%. In the case of `CC(C)NC(=O)CNC(C)c1c(F)cccc1Cl` (stereo unspecified), the INHIBITION came out at 31.2%.

As to `Cc1cnc(N2C[C@H]3CCCC(N(C)Cc4ccccn4)[C@H]3C2)nc1` (stereo partly specified), the INHIBITION is given as 55.7%. As to `CC(NC(=O)CN1CCN(c2ccncc2Cl)CC1)c1ccco1` (stereo unspecified), the INHIBITION is given as 71.3%. In the case of `CC(C)CCN(C(=O)c1ccc(-n2ncc(C#N)c2N)cc1)C1CC1`, the INHIBITION is 19.5%. With `O=C([C@H]1COC[C@H]2CN(C3CCCC3)C[C@H]21)N1CCCCO1`, the INHIBITION was 5.65%.

Take `Cn1cc(CN2CC[C@H]3O[C@H](C(=O)Nc4cnccn4)CC[C@H]32)cn1`: the INHIBITION stood at 30.3%. Turning to `O=C1CSC(c2ccc(O)cc2)c2sccc2N1` (stereo unspecified), the INHIBITION is on record as 88.1%. `CCOc1cccc(CSC(C)c2nc(C)no2)n1` (stereo unspecified): the INHIBITION is -10.8%. `O=C(NCC(=O)N1CCc2ccccc2C1)c1cnccn1`: the INHIBITION came out at -112%. Under `CCCS(=O)(=O)N1C[C@@H]2CN(Cc3cnn(C)c3)CCO[C@@H]2C1` stands 65.6%. Consider `CC(C)(C(=O)N1CCC(CS(N)(=O)=O)CC1)c1ccccc1F`, for which the INHIBITION is 17.9%. As for `OC(CNCCn1cccn1)c1cccc(Br)c1` (stereo unspecified), the INHIBITION is 11.2%. With `O=C(NCc1ccc(-n2cncn2)nc1)c1cnccn1`, the INHIBITION is 48.3%. To `Cc1cc(C)c2[nH]c(C(=O)NCCN3CCNC3=O)c(C)c2c1` belongs -16.3%. Under `O=C1CCC2(CCN(Cc3ccc(F)cc3)CC2)N1Cc1ccccc1` stands 46.6%; under `CN(C)CCn1c2c(ccc1=O)CC(NCc1cnn(C)c1)CC2` (stereo unspecified), 31.2%; under `COc1ccc(-c2n[nH]c(C)c2CC(=O)NCC2CCOCC2)cc1`, 51.9%. As for `Cc1csc(N2CCN(C(=O)C3(C#N)CCCC3)CC2)n1`, the INHIBITION came out at -9.75%.

As for `CNC(=O)c1ccc(CNC(=O)c2ccc(Cl)cc2F)cc1`, the INHIBITION is listed as -8.675%.

With `COc1ccc(CN2CC[C@H](c3nc4cccc(C(N)=O)c4[nH]3)C2)cc1`, the INHIBITION amounted to 22.3%. To `COCCNC(=O)NCc1cc(-c2ccncc2)n(C2CCCC2)n1` belongs 26.4%. As to `CC(=O)N1CCC(Cc2nccnc2-c2ccnn2C)CC1`, the INHIBITION amounted to 4.41%.

In the case of `CCNC(c1cccnc1)c1ccc(F)cc1F` (stereo unspecified), the INHIBITION was 30.6%. Regarding `N#Cc1c(Cl)nsc1NCCN1CCOCC1`, the INHIBITION was 39.9%.

`CCNc1cc2c(nn1)CCN(C(=O)c1nccnc1N)C2`: the INHIBITION is 23.5%. Consider `OCCNC1CCc2cc3c(cc21)OCCO3` (stereo unspecified), for which the INHIBITION is 55.1%. For `Cc1nc(C2CCCN(C(=O)c3cc(C(C)(C)C)on3)C2)no1` (stereo unspecified), the INHIBITION is on record as -21.8%. In the case of `O=C(NC1CCCC1)[C@@H]1C[C@@H]2CCN(Cc3ccoc3)C[C@H]2O1`, the INHIBITION was found to be 54.8%. Turning to `CNc1cncc(C2CCCN2C(=O)CCn2ccnc2C(C)C)n1` (stereo unspecified), the INHIBITION is listed as 21.685%. In the case of `O=C(COc1ccccc1F)N1CCCCC1c1ccn2ccnc2n1` (stereo unspecified), the INHIBITION is recorded as 63.4%. Under `COc1ccc(F)cc1NC(=O)NCC1(CN2CCOCC2)CC1` stands 28.15%; under `COCC(=O)N1CCC(c2nc3ccc(N4CCCC4)cn3n2)CC1`, -18.2%; under `CCN1CCc2nc(N3CCOCC3)nc(NC(C)C)c2C1`, 24%. Regarding `CCNc1ncc(C(=O)NCC2OCCc3ccccc32)cn1` (stereo unspecified), the INHIBITION was 41.5%. For `O=C1CC2(CCN(Cc3ccc4cccc(O)c4n3)CC2)CN1`, the INHIBITION is listed as 58.6%. Regarding `Cc1cccc(CN2C[C@@H]3CC[C@H]2CN(Cc2[nH]cnc2C)C3)n1`, the INHIBITION was determined as 58.5%. Under `CS(=O)(=O)NCc1nnc2n1CCN(Cc1cccs1)CC2` stands 34.6%; under `C[C@@H]1C(=O)NC[C@H]2CN(CCc3ccccc3)C[C@H]21`, 26.6%; under `COCCC(=O)N1CCC2(CN(Cc3cccc(Cl)c3)C2)C1`, 81.2%. For `OCCNc1cc(-c2ccccc2)ncn1`, the INHIBITION stood at 47.1%. As to `CC(=O)N[C@@H]1CN(C(=O)c2csc(C(C)C)n2)C[C@H]1C(C)C`, the INHIBITION was 9.87%.

In the case of `O=C(Cc1ccccn1)N1CCN(CC2CC2)c2ncccc2C1`, the INHIBITION is given as 24.5%. Take `Cc1nccn1-c1ccc(CNC(=O)c2ccc[nH]2)cn1`: the INHIBITION is given as 10.5%. As for `COc1ccc(NC(=O)Nc2c(O)c3ccccc3oc2=O)cc1`, the INHIBITION stood at 33.6%. Turning to `COc1ccc(C2=Nn3c(CCN)nnc3-c3ccccc3C2)cc1`, the INHIBITION came out at 21.7%. Under `CCc1nc(C2CCCN2C(=O)CCCn2cncn2)no1` (stereo unspecified) stands -59.4%; under `COC(=O)Cn1c(=O)[nH]c2cn(-c3ccc(F)cc3)c(=O)n21`, 31%; under `CCn1nc(C)c(CN(CCOC)Cc2ccccn2)c1C`, 4.12%.

With `COC(=O)c1ccc(N2CCN(C(=O)c3ccco3)C(C)C2)cc1` (stereo unspecified), the INHIBITION is listed as -34%. As to `CC(CN1CCOCC1)NC(=O)NCCc1ccc(Cl)s1` (stereo unspecified), the INHIBITION amounted to 53.4%. With `OCCN1CCC2(CC1)CC(NCc1ccccn1)c1ccccc1O2` (stereo unspecified), the INHIBITION was 33%.

With `c1cnc(N2CCC3(COCc4cnc(-c5cccnc5)nc43)C2)nc1` (stereo unspecified), the INHIBITION came out at 59.7%.

For `COc1cc(C2SCC(=O)Nc3ccsc32)cc(OC)c1OC` (stereo unspecified), the INHIBITION worked out at 29.4%.

As for `CN1CCN(Cc2ccncc2)C(=O)C12CCN(c1nccs1)CC2`, the INHIBITION stood at 58.5%. Take `CC(C)(C)CC(NC(=O)c1nc(=O)[nH][nH]1)c1ccc(F)cc1` (stereo unspecified): the INHIBITION worked out at 22.8%. For `CC(=O)N1CCCC1c1cc(N2CCN(CC3CC3)CC2)cc(C)n1` (stereo unspecified), the INHIBITION is recorded as 45.6%.

On to `CCOc1ccc(CCCC(=O)N2CC[C@H](NC(C)=O)C2)cc1C`, for which the INHIBITION was 16%.

Turning to `Cc1nc(CN2CCN(C(=O)CC(C)(C)c3ccccc3)CC2)no1`, the INHIBITION came to -73.6%. `CSC1=Nc2c(cnn2-c2ccc(C)cc2)C2=NCCCN12`: the INHIBITION came to 69.8%. Take `COc1ccc(C2c3c(n[nH]c3C)N=C3COC(=O)C32)cc1OC` (stereo unspecified): the INHIBITION was -2.37%. With `CCOC(=O)c1cc2n(n1)CCCO2`, the INHIBITION is on record as 57.6%. To `Cc1ccc2c(c1)C(NC(=O)N(C)C)CC21CCN(C)CC1` (stereo unspecified) belongs -24.1%; to `CN(C)C(=O)c1nn(C)c2c1CN(Cc1ccc(F)cc1)C2`, 31.7%. Under `CC(NCc1cnc(N2CCOCC2)s1)c1ccc(Cl)s1` (stereo unspecified) stands -19.1%; under `CNC(=O)c1cnc(C=Cc2ccc(O)c(OC)c2)s1`, -84.4%; under `Cc1c(CC(C#N)C(=O)Nc2cccc(O)c2)cnn1C` (stereo unspecified), 20.4%. As to `COc1ccccc1C(N)CC(C)C` (stereo unspecified), the INHIBITION is 48.3%.

Regarding `CN(C)CCCN(C)C1CCN(c2cccc(-c3cscn3)c2)CC1`, the INHIBITION is reported as 52.2%. To `O=C(NC[C@H]1OC[C@@H]2CCN(c3ccccn3)C[C@@H]21)c1ccco1` belongs -0.804%; to `COCCNc1cc(C(=O)N2CCOCC2)nc(C)n1`, 8.24%; to `CN1CCC(Oc2ccc(NC(=O)c3ccccc3)cc2)CC1`, 21.7%. On to `O=C(NCc1cc(N2CCOCC2)ncn1)c1cccc(CO)n1`, for which the INHIBITION worked out at 71.1%. Under `CCN(CC)S(=O)(=O)N1CCCC1c1nnc2n1CCCCC2` (stereo unspecified) stands 20.9%; under `Fc1ccccc1-c1nc(CNCCn2cccn2)cs1`, -58.7%. Take `CCC[C@H]1CN(S(=O)(=O)c2cc(C)ccc2F)C[C@@H]1N`: the INHIBITION is 44.2%. As to `C[C@@H]1C(=O)NC[C@H]2CN(Cc3ccsc3)C[C@H]21`, the INHIBITION is on record as 27.4%. Regarding `Cc1cn(-c2ccccc2)nc1NS(=O)(=O)c1ccc(C(=O)O)cc1F`, the INHIBITION came out at -20%.

With `CC(C)(C)OC(=O)NCCNC(=O)c1ccc2cc[nH]c2c1`, the INHIBITION was determined as -16%.
